Assay outcomes as filed in PubChem.
Shown are actives, neighbours in structure and some others; about 6.7% of the full set was active somewhere.
Pf Dd2 growth: blocks growth of Plasmodium falciparum Dd2 parasites; P. falciparum Dd2 growth, SYBR Green, 72 h; stronger effect = lower value; activity change, % at 10 µM; 2.3% of 94,000 active; AID 1159554; in the data active = activity change below about -80%
C diff growth: blocks growth of Clostridium difficile. Clostridium difficile clinical isolate growth, OD600, 24 h; stronger effect = lower value. growth activity, negative = inhibition, % at 16 µg/mL (by protocol). 0.25% of 86,000 active;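 active = mean growth activity at or below -80% and every replicate also at or below -80%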;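 also: 0% = DMSO wells and -100% = levofloxacin 16 µg/mL wells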
T cruzi growth: blocks T. cruzi growth in NIH3T3 culture. T. cruzi beta-gal in NIH3T3, GalScreen luminescence, 90 h. inhibition, % at 8.34 µM. 5.9% of 77,000 active;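 active = mean inhibition above about 93%, with at least 55% of replicates each passing it, limit read from the data, passing the limit was not always enough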
Starred values were filed as active, the others as inactive; ? = inconclusive; · = no result given.

SMILES	Pf Dd2 growth	C diff growth	T cruzi growth
COc1ccccc1-c1cnc2c(c1)C(=O)N([C@@H](C)CO)C[C@@H](C)[C@@H](CN(C)C(C)=O)O2	48	-2	12
COc1ccc(NC(=O)N(C)C[C@@H]2OCCCC[C@H](C)Oc3ccc(NC(=O)Nc4ccccc4)cc3C(=O)N([C@H](C)CO)C[C@@H]2C)cc1	3	4	56
O=C(NCc1ccc2c(c1)OCO2)[C@@H]1[C@@H](CO)[C@@H]2Cn3c(cccc3=O)[C@H]1N2Cc1cccnc1	·	·	-6
C[C@@H]1CN([C@@H](C)CO)S(=O)(=O)c2ccc(C3=CCCC3)cc2O[C@@H]1CN(C)CC1CCOCC1	48	·	·
C[C@H]1CCCCO[C@@H](CN(C)C)[C@@H](C)CN([C@@H](C)CO)C(=O)c2cc(NC(=O)Cc3ccccc3)ccc2O1	-10	1	65
COc1ccc(CN(C)C[C@@H]2Oc3ccc(NS(=O)(=O)c4ccc(C)cc4)cc3CC(=O)N([C@@H](C)CO)C[C@H]2C)cc1	-7	-5	·
Cc1noc(C)c1S(=O)(=O)Nc1ccc2c(c1)C(=O)N([C@H](C)CO)C[C@@H](C)[C@H](CN(C)C(=O)CCC(F)(F)F)OCCCC[C@@H](C)O2	-25	4	-2
CCC(=O)Nc1ccc2c(c1)OC[C@@H](C)N(C(=O)C1CC1)C[C@H](C)[C@@H](OC)CN(C)C2=O	1	-2	4
CCS(=O)(=O)N1CC2(C1)[C@@H](c1ccccc1)[C@H](CO)N2Cc1ccc(F)cc1	-83*	-1	·
C[C@H](CO)N1C[C@H](C)[C@@H](CN(C)C(=O)Nc2ccccc2)OCc2ccccc2-c2ccccc2C1=O	17	·	54
OC[C@H]1N[C@@H](CNCC2CCC2)[C@@H]1c1ccc(C2=CCCCC2)cc1	-50	22	·
C[C@H](CO)N1C[C@H](C)[C@H](CN(C)S(=O)(=O)c2cccs2)Oc2c(NC(=O)Nc3ccc(F)cc3)cccc2C1=O	-29	15	4
C[C@H]1CN([C@@H](C)CO)S(=O)(=O)c2ccc(C3=CCCC3)cc2O[C@H]1CN(C)C(=O)C1CCC1	-38	-6	52
CS(=O)(=O)N1[C@H](C#N)[C@H](c2ccccc2-c2ccc(F)cc2)[C@H]1CO	-86*	-15	·
COc1ccc(CN(C)C[C@H]2Oc3c(NS(C)(=O)=O)cccc3C(=O)N([C@@H](C)CO)C[C@@H]2C)cc1	15	-3	-44
COc1ccc(CN(C)C[C@H]2Oc3c(NC(=O)CCCCCC(=O)Nc4ccccc4N)cccc3C(=O)N([C@H](C)CO)C[C@@H]2C)cc1	-85*	-7	·
CCCC(=O)N1CCC2(CC1)CN(Cc1cccnc1)[C@@H](CO)c1[nH]c3cc(OC)ccc3c12	-90*	45	·
Cc1ccccc1-c1ccc([C@H]2[C@@H](CO)N3CCCCN(C(=O)Nc4cccc(F)c4)C[C@H]23)cc1	-38	-98*	-28
CCN1[C@@H]2c3ccc(-c4cccnc4)c(=O)n3C[C@H]1[C@H](CO)[C@H]2C(=O)NC1CCCC1	8	-1	·
O=C(c1cccnc1)N1CCCCN2[C@H](C1)[C@H](c1ccc(C#Cc3ccccc3)cc1)[C@@H]2CO	14	-8	66
COc1ccccc1C#Cc1ccc2c(c1)O[C@H](CN(C)Cc1ccncc1)[C@H](C)CN([C@@H](C)CO)S2(=O)=O	-75	-5	130
C[C@@H]1CCCCO[C@H](CN(C)S(=O)(=O)c2ccccc2)[C@@H](C)CN([C@@H](C)CO)C(=O)c2cc(NC(=O)c3ccccc3)ccc2O1	-69	·	72
C[C@@H]1CN([C@H](C)CO)C(=O)c2cc(NC(=O)Nc3ccc4c(c3)OCO4)ccc2O[C@@H](C)CCCCO[C@@H]1CN(C)Cc1ccc(Cl)c(Cl)c1	-88*	6	71
COc1cccc(C#Cc2ccc([C@@H]3[C@@H](C#N)N(C(=O)C4CCCCC4)[C@H]3CO)cc2)c1	-91*	1	85
COc1cccc(CNC(=O)[C@H]2[C@H](CO)[C@H]3Cn4c(cccc4=O)[C@@H]2N3C(=O)C2CCCC2)c1	-81*	-1	·
SMILES	Pf Dd2 growth	C diff growth	T cruzi growth
CCCN(C)C[C@@H]1OCCCC[C@H](C)Oc2ccc(NC(=O)Nc3ccc(C(F)(F)F)cc3)cc2C(=O)N([C@@H](C)CO)C[C@@H]1C	-88*	-105*	21
C[C@H]1CN([C@@H](C)CO)C(=O)c2cc(/C=C/c3ccccc3)cnc2O[C@H]1CN(C)C(=O)c1ccccc1	-55	-6	49
CC(C)C[C@@H]1COCc2cn(nn2)CC[C@H](Cc2ccccc2)C(=O)N1	·	0	·
C[C@H](CO)N1C[C@H](C)[C@H](CN(C)S(=O)(=O)c2ccc(F)cc2)Oc2c(NC(=O)CCCCCC(=O)Nc3ccccc3N)cccc2C1=O	-83*	-8	·
CCCC#Cc1ccc([C@@H]2[C@H](CO)N3CCCCN(S(=O)(=O)c4ccccc4C)C[C@@H]23)cc1	-73	-96*	87
Cc1cc(C(=O)Nc2cccc3c2O[C@@H](CN(C)C(=O)Nc2c(C)noc2C)[C@@H](C)CN([C@@H](C)CO)C3=O)n(C)n1	77	·	-34
C[C@@H](NC(=O)[C@@H]1[C@@H](CO)[C@@H]2Cn3c(cccc3=O)[C@H]1N2C(=O)C1CCC1)c1ccccc1	·	-2	41
COCC(=O)NC[C@@H]1N[C@@H](CO)[C@H]1c1ccc(C2=CCCC2)cc1	22	7	-1
CO[C@@H]1CN(C)C(=O)c2cc(NS(=O)(=O)c3ccccc3)ccc2OC[C@H](C)N(Cc2cccnc2)C[C@@H]1C	-9	·	24
O=S(=O)(c1ccc(F)cc1)N1CCCCN2[C@@H](CO)[C@@H](c3ccc(C#CC4CC4)cc3)[C@@H]2C1	-70	46	86
C[C@@H]1CN([C@H](C)CO)C(=O)c2cc(NC(=O)Nc3ccc(F)cc3)ccc2O[C@@H](C)CCCCO[C@H]1CN(C)S(=O)(=O)c1ccccc1	-76	4	?
C[C@H](CO)N1C[C@H](C)[C@H](CN(C)C(=O)Nc2ccc(F)cc2)Oc2cc(-c3cccc(C(=O)N(C)C)c3)ccc2S1(=O)=O	-54	-1	18
C[C@H](CO)N1C[C@H](C)[C@@H](CN(C)C(=O)Nc2cc(F)ccc2F)Oc2cc(/C=C/c3ccccc3)ccc2S1(=O)=O	-66	6	·
Cc1ccc(S(=O)(=O)N(C)C[C@H]2OCCCC[C@H](C)Oc3ccc(NS(=O)(=O)c4ccc(F)cc4)cc3C(=O)N([C@@H](C)CO)C[C@H]2C)cc1	-82*	2	115*
CCS(=O)(=O)Nc1ccc2c(c1)C(=O)N(C)C[C@@H](OC)[C@H](C)CN(CCC(F)(F)F)[C@H](C)CO2	-38	·	11
CCCN(C)C[C@@H]1OCCCC[C@@H](C)Oc2ccc(NS(=O)(=O)c3ccc(Cl)cc3)cc2C(=O)N([C@@H](C)CO)C[C@@H]1C	-37	12	87
N#C[C@H]1[C@@H](c2ccc(C#Cc3cccc(F)c3)cc2)[C@@H](CO)N1C(=O)C1CC1	-19	13	85
